Measured values: the supplement of paper PMC10849652
The full data set covers some 7,900 targets. This sample favours those with a hit. About 0.6% of all pairs of compound and target were hits. A number with no mark means an inactive call.

How the values were obtained:
Assay in all cases: log2 fold change, soluble protein after heating vs DMSO (PISA); higher = thermal stabilisation; K562 cells, 10 uM, 30 min; active = over 0.2 and 3.5 SD of the protein, either way, in both replicates (recomputed)
[1] = compound: CC[C@@H]1C(=O)N(C)c2cnc(Nc3ccc(C(=O)NC4CCN(C)CC4)cc3OC)nc2N1C1CCCC1
Method in brief: (§1)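 Thermal stability values are relative to control samples and come from duplicates. They are expressed as log2 fold changes. For measurement, K562 cells (2×10^6 cells/mL) received 10 μM compound for 30 min, and aliquots were heated for 3 min over 48°C-58°C, pooled, and extracted at 4°C in PBS with 0.5% NP-40. Soluble protein, the supernatant after 21,000xg for 90 min, was quantified by TMTpro 16plex LC-MS/MS with equalised channel sums.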

volasertib = compound: CC[C@@H]1C(=O)N(C)c2cnc(Nc3ccc(C(=O)N[C@H]4CC[C@H](N5CCN(CC6CC6)CC5)CC4)cc3OC)nc2N1C(C)C [volasertib]
Method in brief: as §1

[2] = compound: CC[C@H](C)N1C=C(C2=C(C=C(C=C21)C3=CN=C(C=C3)N4CCNCC4)C(=O)NCC5=C(C=C(NC5=O)C)C)C
Method in brief: as §1

epoxomicin = compound: CC[C@H](C)[C@@H](C(=O)N[C@@H]([C@@H](C)O)C(=O)N[C@@H](CC(C)C)C(=O)[C@]1(CO1)C)NC(=O)[C@H]([C@@H](C)CC)N(C)C(=O)C [epoxomicin]
Method in brief: as §1

[3] = compound: CCn1c(C(=O)N(C2CC2)C2CC2)cc2c3c(ncn3C)c(Nc3cc(C)n(C)n3)nc21
Method in brief: as §1

[4] = compound: CCn1cc(-c2ccnc3[nH]c(-c4cccc(CN(C)C)c4)cc23)c(-c2ccc(NC(=O)N(C)C)cc2)n1
Method in brief: as §1

[5] = compound: CN(C)CC(=O)Nc1ccc2[nH]c(=O)c3ccccc3c2c1
Method in brief: as §1

rosiglitazone = compound: CN(CCOC1=CC=C(C=C1)C[C@H]2C(=O)NC(=O)S2)C3=CC=CC=N3 (racemic) [rosiglitazone]
Method in brief: as §1

[6] = compound: CN1C2=C(C3=C1C(=O)N(N=C3)CC4=CC(=CC=C4)N)SC(=C2)S(=O)C
Method in brief: as §1

[7] = compound: CN1CCC(CNc2ccc3ncc(-c4cccc(OC(F)(F)F)c4)n3n2)CC1
Method in brief: as §1

Chain of UniProt P50750 (P50750 whole entry, looked up): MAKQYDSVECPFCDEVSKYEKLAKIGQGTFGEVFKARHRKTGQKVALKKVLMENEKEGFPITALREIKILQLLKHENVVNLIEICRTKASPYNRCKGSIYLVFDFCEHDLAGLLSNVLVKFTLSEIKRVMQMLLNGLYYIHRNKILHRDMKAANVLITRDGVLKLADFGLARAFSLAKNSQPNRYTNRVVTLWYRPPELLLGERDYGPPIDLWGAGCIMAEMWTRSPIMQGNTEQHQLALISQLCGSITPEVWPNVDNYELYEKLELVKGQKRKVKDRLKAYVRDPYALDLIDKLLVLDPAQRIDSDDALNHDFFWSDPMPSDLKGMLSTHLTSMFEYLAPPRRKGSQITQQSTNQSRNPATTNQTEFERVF
Chain of UniProt P83916 (P83916 whole entry, looked up): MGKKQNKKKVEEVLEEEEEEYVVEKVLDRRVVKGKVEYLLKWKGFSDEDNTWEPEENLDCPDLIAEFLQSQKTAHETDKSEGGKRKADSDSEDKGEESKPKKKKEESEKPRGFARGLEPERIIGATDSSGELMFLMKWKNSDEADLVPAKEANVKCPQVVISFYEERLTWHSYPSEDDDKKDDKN
Chain of UniProt Q99627 (Q99627 whole entry, looked up): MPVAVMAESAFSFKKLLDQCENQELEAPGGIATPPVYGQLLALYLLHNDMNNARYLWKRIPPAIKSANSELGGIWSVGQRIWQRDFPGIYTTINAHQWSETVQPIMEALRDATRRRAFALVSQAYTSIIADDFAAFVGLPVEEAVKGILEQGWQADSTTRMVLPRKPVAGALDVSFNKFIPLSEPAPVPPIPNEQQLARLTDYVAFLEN
Chain of UniProt P08962 (P08962 whole entry, looked up): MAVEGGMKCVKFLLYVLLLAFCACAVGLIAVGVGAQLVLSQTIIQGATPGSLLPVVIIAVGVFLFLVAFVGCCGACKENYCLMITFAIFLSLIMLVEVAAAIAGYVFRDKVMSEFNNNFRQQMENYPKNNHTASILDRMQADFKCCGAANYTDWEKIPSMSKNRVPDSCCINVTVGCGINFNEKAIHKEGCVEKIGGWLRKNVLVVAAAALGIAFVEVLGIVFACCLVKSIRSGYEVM
Chain of UniProt Q9Y5S2 (Q9Y5S2 whole entry, looked up): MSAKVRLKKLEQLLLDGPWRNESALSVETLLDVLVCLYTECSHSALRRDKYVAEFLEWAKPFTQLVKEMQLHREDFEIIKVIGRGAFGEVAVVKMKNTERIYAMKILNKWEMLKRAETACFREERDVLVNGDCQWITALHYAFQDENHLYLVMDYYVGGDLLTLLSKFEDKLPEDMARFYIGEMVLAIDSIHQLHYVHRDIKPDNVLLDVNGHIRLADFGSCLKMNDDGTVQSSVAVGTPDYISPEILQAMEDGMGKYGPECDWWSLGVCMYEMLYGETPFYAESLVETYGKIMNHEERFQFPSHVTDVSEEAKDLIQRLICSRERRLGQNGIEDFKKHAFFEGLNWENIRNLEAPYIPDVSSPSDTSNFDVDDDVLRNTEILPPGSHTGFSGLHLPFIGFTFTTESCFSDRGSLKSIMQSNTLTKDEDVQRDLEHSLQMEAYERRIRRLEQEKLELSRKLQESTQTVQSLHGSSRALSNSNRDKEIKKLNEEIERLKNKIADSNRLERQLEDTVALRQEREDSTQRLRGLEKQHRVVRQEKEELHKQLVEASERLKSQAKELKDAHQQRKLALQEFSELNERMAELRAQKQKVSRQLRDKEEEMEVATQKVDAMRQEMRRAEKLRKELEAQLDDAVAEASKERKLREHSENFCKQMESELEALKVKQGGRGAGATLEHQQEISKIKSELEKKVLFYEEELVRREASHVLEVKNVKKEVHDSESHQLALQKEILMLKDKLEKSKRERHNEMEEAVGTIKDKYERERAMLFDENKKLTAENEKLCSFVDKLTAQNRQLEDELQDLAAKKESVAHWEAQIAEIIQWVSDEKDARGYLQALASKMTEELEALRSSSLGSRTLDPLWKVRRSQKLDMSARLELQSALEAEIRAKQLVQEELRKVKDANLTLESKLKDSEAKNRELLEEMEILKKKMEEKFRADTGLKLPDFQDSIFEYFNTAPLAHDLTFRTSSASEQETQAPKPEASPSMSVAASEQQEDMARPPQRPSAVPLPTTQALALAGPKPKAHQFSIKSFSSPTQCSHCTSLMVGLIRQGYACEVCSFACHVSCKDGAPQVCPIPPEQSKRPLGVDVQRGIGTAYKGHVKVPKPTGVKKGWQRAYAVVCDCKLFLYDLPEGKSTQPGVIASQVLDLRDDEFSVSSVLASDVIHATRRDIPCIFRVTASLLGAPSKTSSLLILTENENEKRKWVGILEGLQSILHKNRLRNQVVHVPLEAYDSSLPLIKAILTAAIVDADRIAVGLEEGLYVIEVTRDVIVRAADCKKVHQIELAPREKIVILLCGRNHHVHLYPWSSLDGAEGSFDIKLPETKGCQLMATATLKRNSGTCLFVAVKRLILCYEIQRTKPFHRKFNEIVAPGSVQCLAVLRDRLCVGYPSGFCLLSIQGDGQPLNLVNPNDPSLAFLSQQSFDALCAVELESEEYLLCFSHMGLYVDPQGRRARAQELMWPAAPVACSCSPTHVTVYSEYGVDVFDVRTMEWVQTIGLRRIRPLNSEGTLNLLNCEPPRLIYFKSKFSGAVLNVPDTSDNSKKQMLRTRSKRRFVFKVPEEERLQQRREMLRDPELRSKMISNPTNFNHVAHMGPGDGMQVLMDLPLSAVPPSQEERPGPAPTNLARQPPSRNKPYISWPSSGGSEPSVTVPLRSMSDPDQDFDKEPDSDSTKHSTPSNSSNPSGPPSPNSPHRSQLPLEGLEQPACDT
Chain of UniProt O00748 (O00748 whole entry, looked up): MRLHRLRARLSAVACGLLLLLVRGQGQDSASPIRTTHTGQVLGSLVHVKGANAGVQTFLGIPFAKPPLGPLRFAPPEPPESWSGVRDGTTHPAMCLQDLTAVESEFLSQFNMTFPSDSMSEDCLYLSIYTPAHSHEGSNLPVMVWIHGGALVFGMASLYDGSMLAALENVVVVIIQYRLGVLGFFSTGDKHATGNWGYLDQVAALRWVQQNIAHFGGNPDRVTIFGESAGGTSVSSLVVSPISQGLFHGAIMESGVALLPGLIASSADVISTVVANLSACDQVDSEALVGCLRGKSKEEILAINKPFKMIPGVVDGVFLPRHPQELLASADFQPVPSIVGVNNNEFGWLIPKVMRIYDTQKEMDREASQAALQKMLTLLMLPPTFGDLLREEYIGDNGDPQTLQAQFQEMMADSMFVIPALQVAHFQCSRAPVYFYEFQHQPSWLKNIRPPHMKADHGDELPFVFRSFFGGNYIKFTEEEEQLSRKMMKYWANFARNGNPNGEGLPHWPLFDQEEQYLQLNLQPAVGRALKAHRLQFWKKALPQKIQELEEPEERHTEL
Chain of UniProt Q9Y5P4 (Q9Y5P4 whole entry, looked up): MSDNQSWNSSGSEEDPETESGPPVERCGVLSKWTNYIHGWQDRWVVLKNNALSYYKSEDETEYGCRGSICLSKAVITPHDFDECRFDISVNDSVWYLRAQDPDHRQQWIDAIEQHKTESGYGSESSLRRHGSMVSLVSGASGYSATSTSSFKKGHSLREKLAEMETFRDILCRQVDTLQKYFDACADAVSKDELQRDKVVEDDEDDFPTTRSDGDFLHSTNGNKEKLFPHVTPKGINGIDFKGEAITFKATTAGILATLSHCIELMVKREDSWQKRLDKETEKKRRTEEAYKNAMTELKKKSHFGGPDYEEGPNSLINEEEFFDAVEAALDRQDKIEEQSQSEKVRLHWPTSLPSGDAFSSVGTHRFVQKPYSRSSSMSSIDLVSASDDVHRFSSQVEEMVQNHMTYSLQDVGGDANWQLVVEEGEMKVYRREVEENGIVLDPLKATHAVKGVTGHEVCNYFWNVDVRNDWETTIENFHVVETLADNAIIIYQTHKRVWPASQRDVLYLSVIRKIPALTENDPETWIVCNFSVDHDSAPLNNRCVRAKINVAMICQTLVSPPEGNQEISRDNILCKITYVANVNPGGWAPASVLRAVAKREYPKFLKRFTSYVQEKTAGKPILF
Chain of UniProt Q8N1G2 (Q8N1G2 whole entry, looked up): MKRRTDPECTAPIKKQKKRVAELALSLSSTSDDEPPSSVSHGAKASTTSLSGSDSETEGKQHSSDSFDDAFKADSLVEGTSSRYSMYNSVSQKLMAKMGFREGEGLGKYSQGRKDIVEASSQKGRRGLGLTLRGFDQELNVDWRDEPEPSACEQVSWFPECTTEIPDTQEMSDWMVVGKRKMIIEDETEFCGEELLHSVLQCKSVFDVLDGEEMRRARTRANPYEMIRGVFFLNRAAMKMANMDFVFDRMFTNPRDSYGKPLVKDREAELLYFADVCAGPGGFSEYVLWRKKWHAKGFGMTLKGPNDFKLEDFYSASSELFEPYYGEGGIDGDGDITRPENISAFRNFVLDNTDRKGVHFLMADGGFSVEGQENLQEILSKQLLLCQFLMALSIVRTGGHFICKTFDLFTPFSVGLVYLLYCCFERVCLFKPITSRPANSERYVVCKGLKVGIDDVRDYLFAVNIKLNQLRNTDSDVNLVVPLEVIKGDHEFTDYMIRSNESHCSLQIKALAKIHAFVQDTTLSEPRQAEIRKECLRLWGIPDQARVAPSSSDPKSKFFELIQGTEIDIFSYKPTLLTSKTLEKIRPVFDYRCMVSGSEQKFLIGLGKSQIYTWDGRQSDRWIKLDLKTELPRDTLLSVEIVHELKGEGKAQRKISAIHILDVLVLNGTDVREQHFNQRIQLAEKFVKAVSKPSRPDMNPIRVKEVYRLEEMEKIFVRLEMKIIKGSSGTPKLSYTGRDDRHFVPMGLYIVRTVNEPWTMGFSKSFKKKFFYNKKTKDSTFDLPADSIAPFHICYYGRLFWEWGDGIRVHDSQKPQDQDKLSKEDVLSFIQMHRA

Row | Target | log2 fold change [1] | log2 fold change (volasertib) | log2 fold change [2] | log2 fold change (epoxomicin) | log2 fold change [3] | log2 fold change [4] | log2 fold change [5] | log2 fold change (rosiglitazone) | log2 fold change [6] | log2 fold change [7]
1 | CDC42BPB (UniProt Q9Y5S2) | 0.171 | 0.051 | -0.105 | -0.065 | 0.008 | 0.062 | 0.046 | 0.049 | 0.048 | -0.195
2 | CD63 (UniProt P08962) | -0.013 | 0.048 | -0.013 | -0.019 | 0.017 | 0.06 | 0.01 | 0.04 | 0.012 | 0.018
3 | CERT isoform 3 (UniProt Q9Y5P4) | 0.06 | 0.044 | 0.07 | 0.058 | -0.023 | -0.057 | -0.019 | -0.017 | -0.127 | 0.279 (active)
4 | CES2 isoform 4 (UniProt O00748) | 0.033 | 0.108 | 0.1 | -0.168 | 0.187 | -0.012 | -0.02 | 0.023 | 0.034 | 0.054
5 | CDK9 isoform 2 (UniProt P50750) | -0.01 | 0.078 | 0.064 | -0.06 | 0.016 | -0.092 | -0.042 | -0.019 | 0.178 | 0.205
6 | COPS8 (UniProt Q99627) | -0.018 | 0.043 | 0.032 | -0.047 | 0.008 | 0.013 | 0.033 | 0.041 | 0.011 | 0.113
7 | CBX1 (UniProt P83916) | 0.001 | -0.119 | 0.103 | -0.022 | -0.007 | -0.037 | -0.013 | 0.009 | 0.028 | -0.014
8 | CMTR1 (UniProt Q8N1G2) | -0.053 | -0.199 | 0.024 | 0.039 | -0.01 | -0.049 | 0.038 | 0.03 | -0.055 | -0.037
